The source of these data is PubChem BioAssay (NCI).

Among the test systems are NCI-H23 lung; NCI-H226 lung; NCI-H322M lung; HOP-62 NSCLC; NCI-H460 lung; HOP-92 NSCLC; NCI-H522 lung; 786-0 renal; COLO 205 colon; DU-145 prostate; K-562 leukemia; MALME-3M melanoma; MDA-MB-231 breast; RXF 393 renal; SF-268 CNS; SF-295 CNS; SF-539 CNS; UACC-257 melanoma; A549/ATCC NSCLC; M14 melanoma.
What all share (test): NCI-60 one-dose screen, 48 h (100 = growth as untreated, 0 = no growth, -100 = all killed)
What all share (settings): 10 µM unless noted

Compounds without any hit were thinned out: in the full panel of roughly 83,000, 20% have a hit.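 Compound tested at a single concentration for 48 hours in 96-well plates; a percent growth value below 10 was scored as active.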 Unmarked numbers belong to inactive results. The source made the active and inactive calls.

With `O=C(c1nn(-c2ccccc2)c2c1CC(NCc1ccc(F)cc1)CC2)N1CCCCC1` (stereo not drawn), the growth in the assay with NCI-H23 lung was 95.3%; with NCI-H226 lung, 103%; in the assay with NCI-H322M lung it was 98.2%; in the assay with HOP-62 NSCLC, 114%; with NCI-H460 lung, 117%; in the assay with HOP-92 NSCLC, 92.5%. Also, the growth in the assay with NCI-H522 lung was 89.3%; with 786-0 renal, 96.4%; in the assay on COLO 205 colon it was 108%; in the assay with DU-145 prostate it was 108%; in the assay on K-562 leukemia it was 91%; in the assay with MALME-3M melanoma it was 102%. Moreover, the growth is 110% in the assay on MDA-MB-231 breast; 107% with RXF 393 renal; 93% with SF-268 CNS; 102% in the assay on SF-295 CNS; 106% with SF-539 CNS; 101% in the assay with UACC-257 melanoma.
For the compound `COC(=O)CC[C@H](C)[C@H]1CC[C@H]2[C@@H]3CC[C@@H]4CC5(CC[C@]4(C)[C@H]3CC(=O)[C@]12C)Nc1ccccc1NC5=NC(C)(C)C` (stereo partly drawn), the growth is 72.8% with NCI-H23 lung; 65.4% in the assay with NCI-H226 lung; 95.6% in the assay with NCI-H322M lung; 84.3% with HOP-62 NSCLC; 85.5% with NCI-H460 lung; -2.12% (active) in the assay on HOP-92 NSCLC. Also, the growth in the assay on NCI-H522 lung is 75.8%; in the assay on A549/ATCC NSCLC, 82.3%; in the assay on 786-0 renal, 81.1%; in the assay on DU-145 prostate, 90.2%; with K-562 leukemia it was 42.2%; in the assay with MALME-3M melanoma it was 109%. The growth in the assay with MDA-MB-231 breast was 86.7%; in the assay with RXF 393 renal, 84.7%; with SF-268 CNS it was 84.1%; in the assay on SF-295 CNS, 84%; in the assay on SF-539 CNS it was 90.8%; in the assay on UACC-257 melanoma it was 77.2%. Further, the growth in the assay with M14 melanoma is 84.9%.
In the case of `CCN(CC)Cc1cc(C=C2C(=O)NC(=S)NC2=O)cc(OC)c1O`, the growth in the assay on NCI-H23 lung is 98.1%; in the assay on NCI-H226 lung it was 107%; in the assay on NCI-H322M lung, 103%; with HOP-62 NSCLC, 106%; in the assay with NCI-H460 lung it was 104%; in the assay on HOP-92 NSCLC it was 104%. The growth was 104% with NCI-H522 lung; 104% with 786-0 renal; 117% in the assay on COLO 205 colon; 111% in the assay on DU-145 prostate; 117% in the assay with K-562 leukemia; 111% with MALME-3M melanoma. Also, the growth in the assay with MDA-MB-231 breast was 103%; in the assay with RXF 393 renal it was 115%; in the assay on SF-268 CNS, 101%; in the assay on SF-295 CNS it was 102%; in the assay on SF-539 CNS, 101%; in the assay on UACC-257 melanoma it was 106%.
Regarding `Cn1cc(-c2nonc2-c2cn(C)c3ccccc23)c2ccccc21`, the growth is 43.1% with NCI-H23 lung; 81% in the assay with NCI-H226 lung; 47% in the assay with NCI-H322M lung; 21.2% with HOP-62 NSCLC; 8.94% (active) in the assay on NCI-H460 lung; 48.8% with HOP-92 NSCLC. Further, the growth in the assay with NCI-H522 lung was -20.5% (active); with 786-0 renal, 28.1%; in the assay on COLO 205 colon, -34% (active); in the assay on DU-145 prostate it was 16.3%; in the assay on K-562 leukemia, 9.77% (active); in the assay on MALME-3M melanoma it was 53.4%. Moreover, the growth in the assay with MDA-MB-231 breast is 23.2%; in the assay on RXF 393 renal, 1.39% (active); with SF-268 CNS, 48.1%; with SF-295 CNS, 17.5%; with SF-539 CNS, -21.6% (active); in the assay with UACC-257 melanoma, 65.7%. Moreover, the growth in the assay with M14 melanoma is 6.28% (active).
As to `O=C(Nc1cccc2ccccc12)NC1CC1`, the growth in the assay with NCI-H23 lung is 105%; in the assay on NCI-H226 lung, 99.9%; in the assay on NCI-H322M lung, 111%; in the assay with HOP-62 NSCLC, 89.8%; with NCI-H460 lung, 106%; in the assay on HOP-92 NSCLC, 99%. In addition, the growth is 136% in the assay on NCI-H522 lung; 101% in the assay with 786-0 renal; 107% in the assay with COLO 205 colon; 141% in the assay with DU-145 prostate; 107% in the assay on K-562 leukemia; 123% in the assay with MALME-3M melanoma. Further, the growth was 113% in the assay with MDA-MB-231 breast; 107% in the assay on RXF 393 renal; 120% with SF-268 CNS; 116% in the assay with SF-295 CNS; 122% with SF-539 CNS; 106% in the assay with UACC-257 melanoma.
For the compound `COCCOc1cc2ncnc(N3CCN(c4ncc(S(=O)(=O)N5CCCCC5)cn4)CC3)c2cc1OCCOC`, the growth with NCI-H23 lung is 91.5%; with NCI-H226 lung, 97.2%; with NCI-H322M lung it was 96.5%; in the assay on HOP-62 NSCLC, 118%; in the assay with NCI-H460 lung, 103%; in the assay on HOP-92 NSCLC, 89.5%. For the same compound, the growth with NCI-H522 lung was 84.4%; with 786-0 renal it was 108%; in the assay on COLO 205 colon it was 121%; in the assay on DU-145 prostate, 102%; in the assay with K-562 leukemia, 96.3%; with MALME-3M melanoma, 93.8%. The growth in the assay on MDA-MB-231 breast is 106%; in the assay with RXF 393 renal, 110%; in the assay with SF-268 CNS, 93.3%; with SF-295 CNS it was 99.6%; in the assay with SF-539 CNS, 107%; with UACC-257 melanoma, 101%. Besides, the growth with M14 melanoma is 97.8%.
`COC(=O)c1nc(-c2ccccc2)oc1S(=O)(=O)Cc1ccccc1`: the growth in the assay on NCI-H23 lung is 96.8%; with NCI-H226 lung, 96.1%; in the assay with NCI-H322M lung, 98.1%; with HOP-62 NSCLC it was 99.2%; with NCI-H460 lung, 107%; with HOP-92 NSCLC, 87.2%. For the same compound, the growth in the assay with NCI-H522 lung is 38.1%; in the assay on 786-0 renal it was 71.4%; in the assay with COLO 205 colon it was -43% (active); in the assay on DU-145 prostate, 109%; with K-562 leukemia, 2.87% (active); in the assay on MALME-3M melanoma, -78.7% (active). In addition, the growth is 85.2% in the assay with MDA-MB-231 breast; 96.8% in the assay on RXF 393 renal; 93.1% with SF-268 CNS; 103% with SF-295 CNS; 100% in the assay on SF-539 CNS; 85.1% in the assay with UACC-257 melanoma. The growth in the assay with M14 melanoma is 48%.
Regarding `N#C/C(=C\c1c(-c2ccccc2)[nH]c2ccccc12)C(N)=O`, the growth is 85.4% with NCI-H23 lung; 95.1% in the assay on NCI-H226 lung; 104% in the assay with NCI-H322M lung; 87.4% with HOP-62 NSCLC; 92.2% with NCI-H460 lung; 65.1% with HOP-92 NSCLC. Besides, the growth with NCI-H522 lung is 83.3%; in the assay with 786-0 renal, 98.7%; in the assay with COLO 205 colon, 92.8%; in the assay with DU-145 prostate it was 108%; with K-562 leukemia, 24%; with MALME-3M melanoma it was 93%. Moreover, the growth with MDA-MB-231 breast was 71.6%; in the assay with RXF 393 renal it was 122%; in the assay on SF-268 CNS, 97.3%; in the assay with SF-295 CNS, 99.7%; in the assay on SF-539 CNS, 71%; in the assay on UACC-257 melanoma, 105%. Moreover, the growth in the assay on M14 melanoma is 68.9%.
`CS(=O)(=O)Nc1cc(-c2ccc3ncnc(Nc4ccc5c(cnn5Cc5ccc(F)cc5)c4)c3c2)cnc1Cl`: the growth was 43.8% in the assay with NCI-H23 lung; 66.8% with NCI-H226 lung; 60.7% with NCI-H322M lung; 43.5% with HOP-62 NSCLC; 61.5% in the assay on NCI-H460 lung; -17.5% (active) with HOP-92 NSCLC. In addition, the growth with NCI-H522 lung is 43.7%; with 786-0 renal, 48.3%; with COLO 205 colon, 60.1%; with DU-145 prostate it was 62.1%; with K-562 leukemia, 48.5%; in the assay on MALME-3M melanoma, -4.18% (active). Besides, the growth with MDA-MB-231 breast is 32.9%; with RXF 393 renal, 9.93% (active); in the assay on SF-268 CNS, 14.9%; with SF-295 CNS, 66.1%; in the assay on SF-539 CNS, 27.5%; in the assay with UACC-257 melanoma it was 50%. In addition, the growth with M14 melanoma is 36.8%.
